For ten compounds, ΔTm results are on record in ChEMBL document CHEMBL5724796, “Tm Shift (DSF) assay results for EUbOPEN Chemogenomics Library” (2024).

Structures are written as SMILES. Non-standard residues stand in square brackets, D forms with d. Residues, ends and D or L forms follow the SMILES beside them. *: point of attachment. Benzoyl(4-tBu) = CC(C)(C)c1ccc(C(=O)*)cc1; Lys(Et2) = CCN(CC)CCCC[C@H](N)C(=O)O

Settings in all cases: Compound concentration 20.0 uM
For assay [1], the target named is Tyrosine-protein kinase ABL1 (Homo sapiens) (UniProt P00519).
Sequence of Tyrosine-protein kinase ABL1 (Homo sapiens) (P00519 whole entry): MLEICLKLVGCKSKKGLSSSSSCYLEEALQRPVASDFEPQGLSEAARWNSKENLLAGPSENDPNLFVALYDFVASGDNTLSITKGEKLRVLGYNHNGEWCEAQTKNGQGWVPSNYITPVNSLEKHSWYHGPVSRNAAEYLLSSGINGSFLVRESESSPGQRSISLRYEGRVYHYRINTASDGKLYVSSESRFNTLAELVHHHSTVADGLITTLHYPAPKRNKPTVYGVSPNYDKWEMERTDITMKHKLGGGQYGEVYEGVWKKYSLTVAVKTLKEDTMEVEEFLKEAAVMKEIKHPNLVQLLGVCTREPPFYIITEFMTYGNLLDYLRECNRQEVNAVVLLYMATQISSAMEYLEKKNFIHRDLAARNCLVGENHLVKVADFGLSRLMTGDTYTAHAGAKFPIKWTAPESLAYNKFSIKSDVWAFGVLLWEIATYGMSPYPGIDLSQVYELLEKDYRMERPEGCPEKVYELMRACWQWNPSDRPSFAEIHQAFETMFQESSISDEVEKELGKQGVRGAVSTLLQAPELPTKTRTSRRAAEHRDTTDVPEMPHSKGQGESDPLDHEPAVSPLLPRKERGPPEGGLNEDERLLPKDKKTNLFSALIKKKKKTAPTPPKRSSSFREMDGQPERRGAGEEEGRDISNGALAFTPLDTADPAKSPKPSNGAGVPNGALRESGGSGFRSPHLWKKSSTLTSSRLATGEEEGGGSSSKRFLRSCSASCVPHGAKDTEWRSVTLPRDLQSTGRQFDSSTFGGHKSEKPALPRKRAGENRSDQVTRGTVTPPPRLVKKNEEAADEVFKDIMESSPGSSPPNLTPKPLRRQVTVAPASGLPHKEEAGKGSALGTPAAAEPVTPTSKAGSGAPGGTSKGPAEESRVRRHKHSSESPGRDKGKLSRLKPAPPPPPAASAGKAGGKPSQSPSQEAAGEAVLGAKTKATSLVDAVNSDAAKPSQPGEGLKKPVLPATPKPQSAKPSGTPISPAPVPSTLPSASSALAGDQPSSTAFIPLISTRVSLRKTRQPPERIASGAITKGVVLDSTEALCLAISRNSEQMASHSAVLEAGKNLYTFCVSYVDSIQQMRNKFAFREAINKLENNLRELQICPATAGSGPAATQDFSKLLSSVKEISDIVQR
The target in assay [2] is Bromodomain-containing protein 4 (Homo sapiens) (UniProt O60885).
The target in assay [3] is Cyclin-dependent kinase 2 (Homo sapiens) (UniProt P24941).
The target of assay [4] is Casein kinase I isoform delta (Homo sapiens) (UniProt P48730).
Sequence of Casein kinase I isoform delta (Homo sapiens) (P48730 whole entry, looked up, canonical isoform): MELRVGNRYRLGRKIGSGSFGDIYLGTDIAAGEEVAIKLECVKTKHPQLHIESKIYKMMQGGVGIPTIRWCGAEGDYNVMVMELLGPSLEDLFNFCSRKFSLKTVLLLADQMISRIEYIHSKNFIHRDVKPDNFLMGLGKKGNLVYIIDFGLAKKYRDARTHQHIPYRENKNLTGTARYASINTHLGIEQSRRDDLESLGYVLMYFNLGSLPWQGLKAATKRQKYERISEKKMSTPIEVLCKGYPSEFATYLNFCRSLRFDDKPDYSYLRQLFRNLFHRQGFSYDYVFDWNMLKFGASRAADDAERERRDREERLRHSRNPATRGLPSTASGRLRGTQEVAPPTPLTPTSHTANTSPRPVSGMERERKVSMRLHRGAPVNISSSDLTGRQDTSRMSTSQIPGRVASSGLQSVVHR
In assay [5] the target is Glycogen synthase kinase-3 beta (Homo sapiens) (UniProt P49841).
Sequence of Glycogen synthase kinase-3 beta (Homo sapiens) (P49841 whole entry, looked up): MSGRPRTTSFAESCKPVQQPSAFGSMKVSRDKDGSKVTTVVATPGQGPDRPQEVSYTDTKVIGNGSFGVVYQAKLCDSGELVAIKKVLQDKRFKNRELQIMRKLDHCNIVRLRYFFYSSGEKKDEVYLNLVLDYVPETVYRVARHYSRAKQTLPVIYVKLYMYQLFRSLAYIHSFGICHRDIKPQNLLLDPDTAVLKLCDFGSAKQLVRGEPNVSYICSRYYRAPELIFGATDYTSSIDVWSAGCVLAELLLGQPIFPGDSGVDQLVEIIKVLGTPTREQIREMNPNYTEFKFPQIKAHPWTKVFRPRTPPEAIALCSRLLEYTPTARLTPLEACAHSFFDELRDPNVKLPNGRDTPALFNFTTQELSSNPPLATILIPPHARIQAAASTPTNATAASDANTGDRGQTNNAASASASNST
Assay [6] has as its target Mitogen-activated protein kinase 1 (Homo sapiens) (UniProt P28482).
Assay [7] concerns the target T1, Aurora kinase A (Homo sapiens) (UniProt O14965).
T1 sequence (whole entry): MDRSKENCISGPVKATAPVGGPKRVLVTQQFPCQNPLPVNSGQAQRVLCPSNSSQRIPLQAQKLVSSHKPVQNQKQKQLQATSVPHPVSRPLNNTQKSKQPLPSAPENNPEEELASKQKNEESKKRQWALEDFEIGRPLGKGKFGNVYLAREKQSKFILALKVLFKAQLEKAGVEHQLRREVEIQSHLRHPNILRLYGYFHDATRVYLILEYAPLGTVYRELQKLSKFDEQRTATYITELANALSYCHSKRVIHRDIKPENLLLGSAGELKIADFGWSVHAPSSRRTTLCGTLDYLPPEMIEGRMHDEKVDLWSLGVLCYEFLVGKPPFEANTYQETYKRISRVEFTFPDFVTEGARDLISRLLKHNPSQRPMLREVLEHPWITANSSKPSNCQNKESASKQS

Assay [8] addresses T2, Transcription intermediary factor 1-alpha (Homo sapiens) (UniProt O15164).
T2 sequence (whole entry): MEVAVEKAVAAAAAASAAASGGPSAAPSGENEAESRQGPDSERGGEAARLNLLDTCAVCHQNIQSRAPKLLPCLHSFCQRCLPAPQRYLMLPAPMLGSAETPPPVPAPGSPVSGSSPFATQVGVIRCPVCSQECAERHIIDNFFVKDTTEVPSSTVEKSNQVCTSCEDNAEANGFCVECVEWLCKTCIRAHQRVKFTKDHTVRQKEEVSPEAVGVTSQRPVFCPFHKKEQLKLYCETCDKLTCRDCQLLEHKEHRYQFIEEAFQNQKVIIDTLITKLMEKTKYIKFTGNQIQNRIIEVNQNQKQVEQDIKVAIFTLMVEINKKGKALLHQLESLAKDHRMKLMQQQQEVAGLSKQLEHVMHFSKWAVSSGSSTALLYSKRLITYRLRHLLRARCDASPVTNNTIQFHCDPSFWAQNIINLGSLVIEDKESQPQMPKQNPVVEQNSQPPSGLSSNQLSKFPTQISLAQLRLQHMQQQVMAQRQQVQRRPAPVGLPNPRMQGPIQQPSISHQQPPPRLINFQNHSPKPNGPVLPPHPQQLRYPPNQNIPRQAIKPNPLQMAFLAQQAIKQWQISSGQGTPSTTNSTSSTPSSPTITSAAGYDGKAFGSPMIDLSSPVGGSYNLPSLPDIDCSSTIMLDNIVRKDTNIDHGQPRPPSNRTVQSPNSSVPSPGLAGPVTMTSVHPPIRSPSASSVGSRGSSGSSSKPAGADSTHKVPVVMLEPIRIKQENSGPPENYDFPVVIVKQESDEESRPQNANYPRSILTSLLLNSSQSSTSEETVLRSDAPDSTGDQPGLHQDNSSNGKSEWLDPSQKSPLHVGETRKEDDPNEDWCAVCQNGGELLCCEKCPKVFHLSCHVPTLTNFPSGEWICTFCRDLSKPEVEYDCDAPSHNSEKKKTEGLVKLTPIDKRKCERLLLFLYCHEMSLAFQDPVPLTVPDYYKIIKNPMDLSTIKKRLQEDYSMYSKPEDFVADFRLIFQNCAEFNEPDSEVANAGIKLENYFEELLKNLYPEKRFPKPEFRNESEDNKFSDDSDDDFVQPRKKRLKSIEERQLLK

Sequence of Mitogen-activated protein kinase 1 (Homo sapiens) (P28482 whole entry): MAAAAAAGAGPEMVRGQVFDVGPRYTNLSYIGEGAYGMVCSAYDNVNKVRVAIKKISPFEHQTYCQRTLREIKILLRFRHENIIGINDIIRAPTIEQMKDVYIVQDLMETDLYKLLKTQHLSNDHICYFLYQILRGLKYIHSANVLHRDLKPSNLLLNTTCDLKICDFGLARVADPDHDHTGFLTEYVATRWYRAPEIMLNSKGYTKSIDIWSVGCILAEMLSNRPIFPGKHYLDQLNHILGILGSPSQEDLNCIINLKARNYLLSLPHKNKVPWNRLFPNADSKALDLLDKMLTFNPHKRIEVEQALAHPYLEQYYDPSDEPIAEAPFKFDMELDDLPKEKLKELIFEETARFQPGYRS

As a reminder, the ΔTm is the change in melting temperature against a reference sample. Turning to `CCN(CC)c1ccc(C2=NNC(=O)C[C@H]2C)cc1[N+](=O)[O-]`, the ΔTm in assay [1] was 0.04 °C; in assay [2], 0.2 °C; in assay [3], -0.04 °C; in assay [4], 0.06 °C; in assay [5], 0.13 °C; in assay [6], -0.11 °C. Besides, the ΔTm in assay [7] was -0.2 °C; in assay [8], -0.15 °C.

Turning to `N=C(N)N/N=C/c1cccc(Cl)c1Cl`, the ΔTm is 0.36 °C in assay [1]; -1.26 °C in assay [2]; -0.05 °C in assay [3]; 0.55 °C in assay [4]; -0.98 °C in assay [5]; 0.2 °C in assay [6]. Besides, the ΔTm in assay [7] was -0.81 °C; in assay [8], -0.47 °C.

Take `CC/C(=C(/CC)c1ccc(O)cc1)c1ccc(O)cc1`: the ΔTm is -0.96 °C in assay [1]; -4.78 °C in assay [2]; -5.57 °C in assay [3]; -0.81 °C in assay [4]; -3.54 °C in assay [5]; -12.2 °C in assay [6]. Besides, the ΔTm in assay [7] is -1.78 °C; in assay [8], 1.49 °C.

`Cn1c(=O)c2c(nc(N3CCNCC3)n2Cc2nnc(-c3ccc(Cl)c(Cl)c3)o2)n(C)c1=O`: the ΔTm in assay [1] is 0.59 °C; in assay [2], -3.55 °C; in assay [3] it was 0.01 °C; in assay [4], 0.33 °C; in assay [5], -0.89 °C; in assay [6], 0.1 °C. Moreover, the ΔTm was -0.39 °C in assay [7] and -0.46 °C in assay [8].

With `C[C@H](N)C(=O)N1C[C@H](CCCB(O)O)[C@](N)(C(=O)O)C1`, the ΔTm in assay [1] was 0.03 °C; in assay [2], -2.12 °C; in assay [3], -0.11 °C; in assay [4], -0.32 °C; in assay [5], -0.3 °C; in assay [6], 0.12 °C. Also, the ΔTm in assay [7] is -2.46 °C; in assay [8], -0.11 °C.

`CCCCCCCCCCCCCCCCNNC(=O)c1cccs1`: the ΔTm was 0.05 °C in assay [1]; -1.37 °C in assay [2]; -0.3 °C in assay [3]; 0.26 °C in assay [4]; -1.02 °C in assay [5]; 0.48 °C in assay [6]. For the same compound, the ΔTm in assay [7] is -0.52 °C; in assay [8] it was -0.93 °C.

As to `O=C(NCCCOc1ccc2[nH]c(=O)ccc2c1)N(C1CC1)[C@@H]1CCCC[C@H]1O`, the ΔTm in assay [1] was 0.31 °C; in assay [2] it was -0.85 °C; in assay [3] it was -0.14 °C; in assay [4], -0.05 °C; in assay [5], -0.66 °C; in assay [6], 0.1 °C. The ΔTm in assay [7] was -2.39 °C; in assay [8], 0.02 °C.

For the compound `C[C@]12CCCN1CC1=NNC(=O)c3cc(F)cc4[nH]c2c1c34`, the ΔTm in assay [1] was found to be 0.67 °C; in assay [2], 2.16 °C; in assay [3] it was 2.04 °C; in assay [4], 1.06 °C; in assay [5] it was 8.59 °C; in assay [6], 0.1 °C. The thermal shift (ΔTm) in assay [7] came out at 1.26 °C; in assay [8] it was 0 °C.

With `CC1(NC(=O)COc2cccc(-c3nc4c(c(Nc5ccc(-c6cn[nH]c6)cc5)n3)CN(C3CCC3)CC4)c2)CC1`, the ΔTm in assay [1] is 0.81 °C; in assay [2] it was -2.72 °C; in assay [3], 0.02 °C; in assay [4], -0.75 °C; in assay [5], -0.18 °C; in assay [6] it was 0.14 °C. In addition, the ΔTm in assay [7] was 0.11 °C; in assay [8], -0.35 °C.

Take `CCN(CC)CCCC[C@H](NC(=O)[C@H](CC(C)C)NC(=O)[C@H](C)NC(=O)[C@H](Cc1ccccc1)NC(=O)c1ccc(C(C)(C)C)cc1)C(=O)N[C@@H](CO)C(=O)OC` ({Benzoyl(4-tBu)}-FAL[Lys(Et2)]S-OMe): the thermal shift (ΔTm) in assay [1] is 0.51 °C; in assay [2], -1.71 °C; in assay [3] it was -0.26 °C; in assay [4] it was 0.5 °C; in assay [5] it was -1.01 °C; in assay [6] it was 0.31 °C. Moreover, the ΔTm in assay [7] was -1.22 °C; in assay [8], -1.11 °C.
